Screens (PubChem BioAssay)
Most compounds without a hit are left out; they make up all but 12% or so of the library.
Sfp inh = blocks B. subtilis Sfp PPTase activity; Q9F4F7; Biochemical Sfp PPTase activity, qHTS; Potency, µM, for inactives: largest response in the series, negative = inhibition, actives largely listed as inhibitors; 3.5% of 310,000 active;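 further: the enzyme is Sfp with the accession as filed and its product quenches rhodamine fluorescence; 0% = enzyme reaction without inhibitor and -100% = no enzyme wells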
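With Hepes-Na pH 7.6 buffer containing 10 mM MgCl2, Sfp (15 nM) modified BHQ-2-YbbR (12.5 uM) using rhodamine-CoA (5 uM). Two reads 30 minutes apart at 525/598 nm yielded each well's rate.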
G9a inh = blocks human histone lysine methyltransferase G9a; Potency, µM (highest dose often 102 µM), for inactives: at the top dose activity, negative = inhibition, most hits filed as inhibitors; 8.8% of 350,000 active; Q96KQ7; AID 504332; G9a H3K9 monomethylation, AlphaScreen, 2 h; further: on the % scale 0 is the no-effect control and ±100 the full control effect; nearly all actives have a fitted effect of over 75% in size
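Chemiluminescent proximity detection of H3K9 monomethylation, read after 10 min bead incubation in the dark. Reaction: 20 nM G9a, 500 nM biotin-H3K9 peptide, 20 uM SAM cofactor, 2 h, room temperature, following 15 min enzyme-compound preincubation.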
BAZ2B block = inhibitors of human BAZ2B bromodomain. Q9UIF8. AlphaScreen BAZ2B-H3K14Ac peptide displacement. Potency, µM (top dose mostly 114 µM), without a hit: top-dose activity change, negative = inhibition, hits mostly inhibitors. 4.4% of 360,000 active; further: on the % scale 0 is the no-effect control and ±100 the full control effect; nearly all actives have a fitted effect of over 60% in size
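Complex of BAZ2B and biotin-H3K14Ac (50 nM apiece) forms over 30 min at RT, then faces library compounds up to 110 uM for another 30 min; AlphaScreen beads added, 20 min dark incubation, luminescence read.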
HP1b binding inh = blocks HP1-beta chromodomain binding to methylated histone tails. AlphaScreen HP1-beta / biotin-H3K9me3 peptide binding. Potency, µM (titrated, usually from 114 µM), without a hit: at the top dose activity change, negative = inhibition, most hits filed as inhibitors. 0.56% of 390,000 active; further: nearly all actives have a fitted effect of over 70% in size
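HP1-beta protein (50 nM final) preincubated 30 min at room temperature with biotinylated H3(1-18)K9me3 peptide (50 nM) in PBS pH 7.4, 0.01% Tween-20, then compound added for 30 min. AlphaScreen streptavidin donor/nickel chelate acceptor beads (10 ug/mL final), 30 min dark, luminescence read.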
JMJD2A Tudor inh = inhibitors of human JMJD2A Tudor domain | O75164 | AlphaScreen JMJD2A-Tudor / H3K4me3 peptide binding | Potency, µM (doses to about 114 µM), for inactives: top-dose activity change, negative = inhibition, usual class: inhibitors | 4.4% of 390,000 active; further: on the % scale 0 is the no-effect control and ±100 the full control effect; nearly all actives have a fitted effect of over 50% in size
Target sequence (O75164 whole entry, looked up, the tested form may be a part): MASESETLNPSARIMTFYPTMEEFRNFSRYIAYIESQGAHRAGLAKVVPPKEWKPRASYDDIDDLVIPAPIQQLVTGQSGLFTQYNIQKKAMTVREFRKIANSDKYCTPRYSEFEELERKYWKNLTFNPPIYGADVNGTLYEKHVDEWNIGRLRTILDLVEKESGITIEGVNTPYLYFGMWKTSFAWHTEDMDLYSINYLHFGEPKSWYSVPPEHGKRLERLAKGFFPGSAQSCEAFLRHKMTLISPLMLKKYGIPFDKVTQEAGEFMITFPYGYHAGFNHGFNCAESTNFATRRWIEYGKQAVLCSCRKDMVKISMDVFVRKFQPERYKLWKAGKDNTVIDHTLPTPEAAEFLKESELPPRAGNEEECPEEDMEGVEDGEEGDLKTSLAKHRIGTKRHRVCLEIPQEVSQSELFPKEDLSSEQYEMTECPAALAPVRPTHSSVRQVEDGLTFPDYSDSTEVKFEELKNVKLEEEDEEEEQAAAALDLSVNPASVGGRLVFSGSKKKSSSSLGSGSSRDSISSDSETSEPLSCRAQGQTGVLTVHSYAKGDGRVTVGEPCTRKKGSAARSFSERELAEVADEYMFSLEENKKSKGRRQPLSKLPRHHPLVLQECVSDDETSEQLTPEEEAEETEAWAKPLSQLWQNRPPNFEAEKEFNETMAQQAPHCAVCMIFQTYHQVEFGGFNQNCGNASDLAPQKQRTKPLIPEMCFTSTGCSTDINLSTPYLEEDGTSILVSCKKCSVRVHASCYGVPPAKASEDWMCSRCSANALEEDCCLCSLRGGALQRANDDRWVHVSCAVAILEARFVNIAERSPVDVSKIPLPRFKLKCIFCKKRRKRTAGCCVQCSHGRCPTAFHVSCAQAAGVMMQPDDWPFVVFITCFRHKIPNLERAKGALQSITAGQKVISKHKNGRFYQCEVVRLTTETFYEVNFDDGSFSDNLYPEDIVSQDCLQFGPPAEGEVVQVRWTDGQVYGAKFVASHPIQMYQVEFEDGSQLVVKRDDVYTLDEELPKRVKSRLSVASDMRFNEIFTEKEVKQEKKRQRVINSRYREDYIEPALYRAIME
Numbers without * were called inactive; u = inconclusive; x = no result shown; ! = a repeat was not active; [ ] = dose if it differs, or a comment. The call rests on the fitted dose curve; in most records, active means well fitted curve in the direction sought with a large enough effect; inconclusive means small, poorly fitted or top-dose-only effect, or another doubt; inactive means no such curve, though single readings can be large; an effect the other way counts as inactive or inconclusive. Potency means the concentration at half of the fitted maximal effect.

SMILES	Sfp inh	G9a inh	BAZ2B block	HP1b binding inh	JMJD2A Tudor inh
Cc1cccc(NC(=O)C2CCN(S(=O)(=O)c3ccc4c(c3)CCCN4C(=O)C3CCC3)CC2)c1	x	17%[59 µM]	7%	9%[57 µM]	-22%
COc1cc(NC(=O)c2cccc(Cl)c2)c(OC)cc1NC(=O)CN1CCOCC1	4%	45µM*	u	15%	u
CCn1c2ccccc2c2cc(NC(=O)COC(=O)c3ccc(O)cc3)ccc21	x	u	-20%	13%	-23%
CC1(OC(=O)c2cnc3ccccc3n2)C(=O)C=C2C=C3CCCN3C=C2C1=O (stereo not given)	-6%	x	x	x	x
CCCC[C@@H]1C[C@H]1C(NC(=O)c1ccccc1)c1ccc(C(F)(F)F)cc1 (stereo not given in full)	18%	x	x	x	x
CC(=O)Nc1nonc1-c1nnc(SCc2ccc(Cl)cc2)n1C	x	-2%[59 µM]	1%	21%	-12%
C#CCOCCOCCOCCNc1nc(N2CCN(C(=O)CCCCCCCCCCNC(=O)[C@H](CCCCN)n3cc(C[C@@H](C)CC)nn3)CC2)nc(N2CCN(C(=O)CCCCCCCCCCNC(=O)[C@H](CCCN=C(N)N)n3cc(C[C@@H](C)CC)nn3)CC2)n1	x	-38%[2.33 µM]	50µM*	50µM*	35µM*
CCOC(=O)CCCCC1=CC2=CC(=O)C(C)(O)C(=O)C2=CO1 (stereo not given)	2%	x	x	x	x
CN(C)c1ccc(C2(c3ccc(N(C)C)cc3)OC(=O)c3cc(N)ccc32)cc1	-4%	16%[2.33 µM]	18µM*	16µM*	28µM*
Cc1cnc(NC(=O)COc2ccccc2Cl)s1	18%	56µM*	1%	10%	-18%
COC(=O)c1ccc(N/C=C/C(=O)c2ccccc2)cc1	13%	-2%	-38%	28%	-13%
COc1ccc(-c2nc3ccccc3c(=O)n2Cc2ccccc2)cc1CNc1ccc(NC(C)=O)cc1	x	x	x	x	50µM*
O=C1N=C(N2C=CC(=C3C=CNC=C3)C=C2)/C(=C/N=NC(=O)c2ccccc2O)S1	-16%	71µM*	50µM*	45µM*	u
N#Cc1cccc(NC(=O)COC(=O)CCc2nc3ccccc3c(=O)[nH]2)c1	14%	13µM*	-29%	45%	-1%
CN(C)c1ccc(Nc2nc(N)c([N+](=O)[O-])c(N3CCOCC3)n2)cc1	u	7.1µM*	35µM*	u	u
CCCN1C(C)C(C(=O)OCC)=CN(Cc2ccc(Br)cc2)S1(=O)=O (stereo not given)	x	x	x	130%	70%
Cc1cc2cc3c(cc2nc1SCC(=O)O)OCCO3	14%	10%[59 µM]	11%	11%	-2%
O=S(=O)(c1cccc(F)c1)N1CCC(Oc2ccc(-n3cnnn3)cc2)CC1	x	-36%[59 µM]	-3%	49%	-2%
Cc1noc2ncnc(NCc3ccc(Cl)cc3)c12	x	7%[59 µM]	-9%[57.1 µM]	56%	-4%
CCOC(=O)c1c(C)[nH]c(C(=O)CN2CCOCC2)c1C	7%	u	-9%	-6%	-7%
CCOc1ccc(N2C(=O)CC(NCc3ccc(S(N)(=O)=O)cc3)C2=O)cc1 (stereo not given)	8%	-35%	-2%	-6%	-18%[11.4 µM]
COCCNc1nnc(SCC(=O)Nc2cc(-c3ccccc3)nn2-c2ccccc2)s1	2%	79µM*	-38%	15%	-36%
COc1ccc(C(=O)Oc2c(OC)cc(C(=S)N3CCOCC3)cc2OC)cc1	-4%	45µM*	-30%	15%	-18%
COc1ccc(-n2ncc3c(=O)n(CC(=O)NC(C)C)cnc32)cc1	16%	19%	1%	39%	-6%
O=C(Cc1ccccc1)N/N=C\c1ccc(Br)o1	6%	-1%	-7%	24%	-19%
SMILES	Sfp inh	G9a inh	BAZ2B block	HP1b binding inh	JMJD2A Tudor inh
O=C(CSc1nnc(Nc2ccccc2F)s1)NC1CC1	x	-4%[12.7 µM]	0%	35%	4%
CCN(c1ccc(NC(=O)COC(=O)c2ccc3ccccc3n2)cc1)C(C)C	3%	u	35µM*	22µM*	25µM*
CCC(C)[C@H]1CNCCN1CCc1cccc2ccccc12 (stereo not given in full)	x	18%[2.33 µM]	u	0%	56µM*
COc1cccc(C2c3c(ncn(-c4cccc(F)c4)c3=N)Oc3ccc4ccccc4c32)c1 (stereo not given)	x	x	x	x	50µM*
CC1CCN(C2=NN3C(=N)/C(=C\c4ccc(OC(=O)c5ccco5)cc4)C(=O)N=C3S2)CC1	12%	17%	-37%	4%	u
CCCCCC(=O)Nc1nc(C)c(-c2csc(Nc3cc(Cl)ccc3C)n2)s1	12%	u	u	-11%	u
CC(=O)C1=C(Nc2ccc(C)cc2)CC(C)(O)C(C(C)=O)C1c1ccco1 (stereo not given)	16%	-8%[12.7 µM]	79µM*	2%	-16%
Cc1oc(-c2ccc(Cl)cc2)cc1-c1nn2c(-c3ccco3)nnc2s1	-24%	u	35µM*	x	x
O=c1cc(-c2ccccc2)[nH]c2ccc(F)cc12	28%	79µM*!	5%	35%	-17%
O=C(NCCSc1ccccn1)c1ccc(Cl)cc1	14%	11%[59 µM]	2%	53%	-8%
Cc1ccccc1NC(=O)CCC(=O)N/N=C/c1cc([N+](=O)[O-])ccc1O	0%	-13%	u	20%	-20%
O=C(c1ccco1)N(Cc1ccc(Cl)cc1)Cc1ccco1	1%	32µM*	u	32%	-5%
Oc1ccccc1C1Nc2cccc3cccc(c23)N1	22µM*	-118%[59 µM]	35µM*	u	-19%[11.4 µM]
Cc1c(C(=O)N(C)C)sc2nc(-c3ccccn3)[nH]c(=O)c12	89µM*	u	10µM*	8%	50µM*
CCOC(=O)c1c(-c2ccccc2)csc1NC(=O)C(C)NCc1ccco1 (stereo not given)	u	25µM*	50µM*	28µM*	u
CC(NC(=O)c1ccc(N(C)C)c([N+](=O)[O-])c1)c1ccc(-n2ccnc2)cc1 (stereo not given)	13%	79µM*	u	-7%	u
C=CCc1ccc(OCC(O)CN2CCC(Cc3ccccc3)CC2)c(OC)c1 (stereo not given)	1%	u	-29%	-10%	-32%
CCN(CC(=O)Nc1ccc(OC)cc1)C(=O)Cc1cccs1	x	6%[0.501 µM]	50µM*	-22%	u
CC(C)(C)c1ccc(C(=O)N/C(=C\c2ccco2)C(=O)Nc2ccccc2C(=O)O)cc1	50µM*	u	10%	-2%	-36%
CCOc1ccc(S(=O)(=O)n2ccnc2C)cc1	12%	u	-6%	x	x
CC(=O)N1CCCc2ccc(NC(=O)c3ccc(C(F)(F)F)cc3)cc21	x	56%[59 µM]	4%	32%	-14%
CCCSc1oc(-c2ccco2)nc1S(=O)(=O)c1ccc(Br)cc1	x	-47%[59 µM]	-18%	21%	2%
CCc1ccccc1N(CC(=O)NC1CCCC1)C(=O)CNC(=O)c1cccs1	2%	6%	0%	27%	-11%
C=CCn1c(=O)[nH]c2nc3cc(N=CN(C)C)c(C)cc3nc2c1=O	50µM*	u	1%	37%	2%
COc1cc(/C=C(/C#N)c2nc(-c3cc4ccccc4oc3=O)cs2)ccc1O	x	-33%[59 µM]	-1%	26%	-19%
